According to the supplement of paper PMC7530171:
Where a name gives a salt, the structure may show the parent alone. ± gives the standard deviation.

tested on: THP-1 macrophages infected with Mycobacterium tuberculosis H37Rv; test: intracellular M.tb growth inhibition relative to DMSO (0) and 4 uM bedaquiline (100); higher = stronger inhibition of intracellular bacterial growth; details: 10 µM; 4 days
Method: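 OICR kinase inhibitor library screened in duplicate at 10 uM against THP-1 macrophages (PMA-differentiated) infected with M. tuberculosis H37Rv-pTEC27 (tdTomato RFP), 4 days at 37 C. Rows with complete host cell loss (placeholder inhibition 0, cell loss 100) were removed.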

Row | SMILES | intracellular M.tb growth inhibition [%]
1 | O=C1C(Cl)=C(NCCN2CCOCC2)C(=O)c2ncccc21 | -3.64 ± 5.1
2 | O=C(Nc1ccc(-c2cn[nH]c2)cc1)C1COc2ccccc2O1 (stereo not given) [Rho Kinase Inhibitor V] | 27.7 ± 10
3 | CC1(C)CNc2cc(NC(=O)c3cccnc3NCc3ccncc3)ccc21 [Motesanib diphosphate salt] | 44.9 ± 27
4 | CC(C)(C)c1nc2c3cc[nH]c(=O)c3c3cc(F)ccc3c2[nH]1 [Merck-5] | -268 ± 290
5 | c1ccc(-c2n[nH]c3c2oc2ccccc23)cc1 | 7.69 ± 11
6 | Cn1cc(C2=C(c3ccc(Cl)cc3Cl)C(=O)NC2=O)c2ccccc21 | -108 ± 200
7 | Cc1ccc(S(=O)(=O)Nc2nc3ccccc3nc2Nc2ccc3nsnc3c2)cc1 | -56.4 ± 99
8 | Cc1cc(C(=O)Nc2cc(Nc3ccc4c(/C=C/c5ccccn5)n[nH]c4c3)ccc2F)n(C)n1 | -16.4 ± 71
9 | COc1ccc(S(=O)(=O)N(C(C)=O)c2ccccc2/C=C/c2cc[n+]([O-])cc2)cc1 | -316 ± 310
10 | O=C1c2ccc(O)c(O)c2C(=O)c2c(O)ccc(O)c21 [Quinalizarin] | -115 ± 210
11 | CCc1cc(Nc2nccc(-c3c(-c4ccc(OC)c(C(=O)Nc5c(F)cccc5F)c4)nc4ccccn34)n2)c(OC)cc1N1CCC(N2CCN(S(C)(=O)=O)CC2)CC1 | -49.9 ± 68
12 | Cc1cc(F)c(Nc2ncnc3cc(OCc4ccccc4)ccc23)cc1O | 38.8 ± 33
13 | CCn1c(-c2nonc2N)nc2cnc(Oc3cccc(NC(=O)c4ccc(OCCN5CCOCC5)cc4)c3)cc21 | 54.4 ± 77
14 | Cc1cccc(-c2nn(C(=S)Nc3ccccc3)cc2-c2ccnc3ccccc23)n1 | 17.7 ± 18
15 | Oc1c2ccccc2c2c3c(cccc13)N=N2 | 12.9 ± 20
16 | COc1ccc(Cl)cc1NC(=O)Nc1cc(C)nc2ccccc12 | 59.1 ± 9.6
17 | N#CC(=C(/N)Sc1ccccc1N)/C(C#N)=C(/N)Sc1ccccc1N | 13.3 ± 58
18 | Cn1cnc2c(NCc3ccccc3)nc(NCCO)nc21 [Olomoucine] | -10.5 ± 23
19 | O=C1NC(=O)[C@@H](c2cn3c4c(cccc24)CCC3)[C@@H]1c1c[nH]c2ccccc12 | -118 ± 200
20 | CN(C)CC(C)(C)CNc1nn2c(-c3ccccc3)nnc2cc1C1CCC1 | -56.3 ± 120

Row | SMILES | intracellular M.tb growth inhibition [%]
21 | COCC(=O)NC/C=C/c1ccc2ncnc(Nc3ccc(Oc4ccc(C)nc4)c(C)c3)c2c1 | 5.71 ± 95
22 | CC(C)CCN1c2nc(Nc3cc(F)c(O)c(F)c3)ncc2N(C)C(=O)C1C (stereo not given) | -228 ± 190
23 | COc1cc(Nc2ncc3c(n2)-c2ccc(Cl)cc2C(c2c(F)cccc2OC)=NC3)ccc1C(=O)O | -73.6 ± 120
24 | O=S(=O)(NCCNC/C=C/c1ccc(Br)cc1)c1cccc2cnccc12 [H 89 dihydrochloride] | 70.3 ± 6.1
25 | O=c1cc(N2CCOCC2)oc2c(-c3ccccc3)cccc12 | -0.768 ± 100
26 | Cn1cc(-c2ccc3nnc(C(F)(F)c4ccc5ncccc5c4)n3n2)cn1 | -109 ± 120
27 | O=c1oc2c(O)c(O)cc3c(=O)oc4c(O)c(O)cc1c4c23 [Ellagic acid] | -20.9 ± 30
28 | COc1cc2c(Nc3ccc(NC(=O)c4ccccc4)cc3)ncnc2cc1OCCCN1CCOCC1 | -10.1 ± 48
29 | O=C1NC(=O)C(c2ccccc2[N+](=O)[O-])=C1Nc1ccc(O)c(Cl)c1 | -38.8 ± 82
30 | OCCC#Cc1nc(-c2ccc(F)cc2)c(-c2ccncc2)n1CCCc1ccccc1 | 14.2 ± 4.9
31 | CCc1cncnc1N1CCN(Cc2nc3ccc(C(F)(F)F)cc3[nH]2)CC1 | 16.2 ± 23
32 | CN(C)S(=O)(=O)c1ccc2c(c1)/C(=C/c1cc3c([nH]1)CCCC3)C(=O)N2 | -51.7 ± 62
33 | Cn1c(=O)n(-c2ccc(C(C)(C)C#N)cc2)c2c3cc(-c4cnc5ccccc5c4)ccc3ncc21 | 26.6 ± 26
34 | COc1cc2ncnc(-n3nc(-c4ccccn4)nc3N)c2cc1OC | -77 ± 180
35 | c1ccc(-c2[nH]ncc2-c2ccnc3ccccc23)nc1 | 2.68 ± 17
36 | Cc1cc(C(=O)N2CCN(c3cccc(Cl)c3)CC2)n(-c2ccccc2)n1 | -17.5 ± 0.18
37 | C=CC[C@@H]1/C=C(\C)C[C@H](C)C[C@H](OC)[C@H]2O[C@@](O)(C(=O)C(=O)N3CCCC[C@H]3C(=O)O[C@H](/C(C)=C/[C@@H]3CC[C@@H](O)[C@H](OC)C3)[C@H](C)[C@@H](O)CC1=O)[C@H](C)C[C@@H]2OC | 42 ± 7.7
38 | O=C1Nc2ccc(I)cc2/C1=C/c1cc(Br)c(O)c(Br)c1 | 9.15 ± 48
39 | COc1cccc(-c2cc(=O)c3ccccc3o2)c1N | 27.4 ± 15
40 | O=C(O)c1ccc2c(c1)nc(Nc1cccc(Cl)c1)c1ccncc12 | -112 ± 130
